# Experimental data published in PubChem BioAssay AID435005 (Broad Institute, 2010).
# About 2,400 (0.8%) of roughly 300,000 compounds were called active. Shown is part of a subset that was picked to be rich in actives. Unmarked numbers belong to inactive results.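 The calls were made as follows: active = Every replicate reaches about 75%, or at least half do and their mean reaches it too (limit read from the data); inconclusive = At least half of replicates reach the limit but their mean does not; inactive = Under half of replicates reach the limit.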
# Assay: inhibitors of cytokine-induced beta cell apoptosis, primary screen, luminescence (AID 435005);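 also: 0% = cytokine-treated negative control wells and 100% = positive control rescue; higher means more ATP so stronger rescue from cytokine killing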
# Conditions: INS-1E cytokine-induced death, ATP luminescence, 48 h; hits give high values; percent of positive-control rescue, neutral wells zero; concentration not given here
row,Structure (SMILES),protection from apoptosis
1,Nc1nonc1-n1nnc(C(=O)N/N=C\c2ccncc2)c1CN1CCCCC1,-8.98%
2,Fc1ccccc1COc1cccc2cccnc12,-7.41%
3,COC(=O)c1ccc(NC(=O)c2ccccc2NS(=O)(=O)c2ccccc2)cc1,32.1%
4,Cc1ccc(NC(=O)OCc2cncs2)cc1,-4.61%
5,CCC(CO)Oc1cc(NC(=O)c2cccc(F)c2)c2ncn(C(C)C)c2c1 (stereo unspecified),-0.224%
6,C[C@@H]1CN([C@@H](C)CO)C(=O)c2cccc(NS(=O)(=O)c3ccc(F)cc3)c2O[C@H]1CN(C)C(=O)NC1CCCCC1,-0.297%
7,CC(C#N)OC(=O)c1cccnc1SCC(=O)Nc1ccc2c(c1)OCO2 (stereo unspecified),3.24%
8,Cc1nn(-c2ccccc2)c(C)c1NC(=O)COc1ccc(Cl)cc1Cl,0.164%
9,CCn1c(/C=C/c2ccc([N+](=O)[O-])o2)nc2ccccc2c1=O,104% (active)
10,C=C(C)C(=O)O[C@H]1C/C(C)=C\C(=O)/C=C(\C)[C@H](O)[C@@H]2OC(=O)C(=C)[C@@H]21,96.8% (active)
11,CC(C)CC(=O)N1CCN(Cc2cccc(Cl)c2)CC1,3.65%
12,COc1ccc(CCNC(=O)CSc2nc3[nH]ncc3c(=O)n2-c2cccc(C(F)(F)F)c2)cc1OC,4.86%
13,Oc1c(CN2CCN(c3ccc(F)cc3)CC2)cc(Cl)c2cccnc12,111% (active)
14,COc1ccc(C(=O)COC(=O)c2ccc([N+](=O)[O-])s2)cc1OC,4.99%
15,COc1cc(NC(=O)COC(=O)c2cc(S(=O)(=O)N3CCOCC3)ccc2F)cc(OC)c1,-2.85%
16,CC1(C)CC[C@@]2(C(=O)O)C(C1)C1=CCC3[C@@]4(C)CC[C@H](O)C(C)(C)C4CC[C@@]3(C)[C@]1(C)C[C@H]2O (stereo partly specified),22.4%
17,O=S(=O)(c1ccc(SCc2ccccc2)nc1)N1CCCCCC1,-5.69%
18,Cc1ccc(C)c(NS(=O)(=O)c2ccc(OCC(=O)NCc3cccnc3)cc2)c1,99.2% (active)
19,O=C(N[C@@H]1C/C=C\C[C@@H](CC(=O)N(CCO)Cc2ccccc2)C(=O)N[C@H](Cc2ccccc2)COC1=O)OCC1c2ccccc2-c2ccccc21,50.5%
20,CC(=O)N1CCCc2cc(S(=O)(=O)N3CCCC(C(=O)NCc4ccc(Cl)cc4)C3)ccc21 (stereo unspecified),4.03%
21,Oc1ccc(/C=N/Nc2nc(-c3ccccc3F)nc3ccccc23)c(O)c1,91.3% (active)
